Screens deposited in PubChem BioAssay by National Center for Advancing Translational Sciences (NCATS).
This is a sample that favours compounds with a hit; in the whole collection about 9.4% have one here.
Pf growth 48h = P. falciparum growth inhibition at 48 hours (one generation). P. falciparum luciferase growth in erythrocytes, 48 h. Potency, µM (titrated, usually from 28.7 µM), for inactives: top-dose activity change, negative = inhibition, hits mostly inhibitors. actives 5.9% (n = 310,000). AID 504832; note: % is set by controls: 0 for no effect and ±100 for the full control effect
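Read-out is firefly luciferase luminescence from an integrated reporter in P. falciparum, so falling signal marks reduced parasite growth. Infected erythrocytes were at 2% hematocrit and 0.1% parasitemia (final) in Albumax-supplemented RPMI 1640.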
Pf growth 96h = P. falciparum growth inhibition at 96 hours. AID 504834. Potency, µM (titrated, usually from 28.7 µM), for the others: at the top dose activity change, negative = inhibition, hits mostly inhibitors. actives 6.9% (n = 320,000). P. falciparum luciferase reporter growth, 96 h; note: % is set by controls: 0 for no effect and ±100 for the full control effect
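Two parasite generations (96 h, 37 C, 5% CO2) of compound exposure in infected erythrocytes (0.05% parasitemia, 2% hematocrit). Luciferase-reporter P. falciparum; decreased luminescence indicates inhibited growth, aimed at apicoplast-acting delayed death.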
AMA1 RON2 block = disrupts binding of P. falciparum AMA1 to RON2; AlphaScreen AMA1-biotinylated RON2 peptide binding; Potency, µM (titrated, usually from 58.2 µM), for the others: at the top dose activity change, negative = inhibition, most hits filed as inhibitors; actives 0.2% (n = 360,000);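 note: 0% = vehicle wells and -100% = peptide control; nearly all actives have a fitted effect of over 45% in size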
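AMA1 (3D7) with his tag at 25 nM final met compounds first, then biotinylated RON2 peptide at 25 nM; detection used donor plus acceptor beads, 10 µg/mL apiece, read by AlphaScreen after 30 min at room temperature.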
SARS PLpro yeast = blocks SARS-CoV papain-like protease in a yeast assay; actives 0.19% (n = 330,000); S. cerevisiae expressing SARS-CoV PLpro, growth rescue; Potency, µM (doses to about 32.9 µM), for the others: at the highest dose activity, positive = growth rescue, hits mostly activators; calls by dose curve; note: 0% is about no effect; nearly all actives have a fitted effect of over 55% in size
Active calls of the source: *; ? = inconclusive; / = no result given. Unless noted, calls come from the whole dose curve; as a rule, active = well fitted curve in the direction sought with a large enough effect; inconclusive = small, poorly fitted or top-dose-only effect, or another doubt; inactive = no such curve, though single readings can be large; an effect the other way counts as inactive or inconclusive. Potency is the fitted concentration of half-maximal effect.

SMILES	Pf growth 48h	Pf growth 96h	AMA1 RON2 block	SARS PLpro yeast
Cc1ccc2c(c1)nnn2C1CCN(C(=O)NC23CC4CC(CC(C4)C2)C3)CC1	9%	60%	/	0%
CC1C(=NO)C(C)C(c2ccccc2)NC1c1ccccc1 (centres undefined)	-36%	/	-9%	6%
COC(=O)[C@@]12CCCCN1[C@H](c1ccc(-c3ccccc3)c(OC)c1)[C@H]1C(=O)N(C)C(=O)[C@H]12	/	/	-15%	3%
O=C(Cc1c(O)c2ccccc2[nH]c1=O)N(Cc1ccccc1)Cc1ccccc1	7%	28%	33%	-2%
COc1cc(/C=N/NC(=O)c2ccc(O)cc2)ccc1OCC(=O)Nc1cccc([N+](=O)[O-])c1	22%	10µM*	-12%	-6%
O=C(Nc1c2c(nn1-c1ccc([N+](=O)[O-])cc1)CS(=O)(=O)C2)c1cccs1	?	5.9µM*	5%	0%
Cc1[nH]c2ccc(F)cc2c(=O)c1SC(F)(F)C(F)C(F)(F)F (centres undefined)	/	19%	3%	-1%
CCOC(=O)c1cc(CC)sc1NC(=O)c1cc(OCC)c(OCC)c(OCC)c1	8.3µM*	5.9µM*	-6%	1%
COC(=O)C(NS(=O)(=O)c1ccc(N2CCCC2=O)cc1)c1ccccc1 (centres undefined)	12%	?	10%	-8%
CCN(CC)S(=O)(=O)c1ccc(N2CCOCC2)c(NC(=O)COc2ccc(C#N)cc2)c1	?	-25%	-9%	-1%
O=C(NCc1ccncc1)c1ccc(Cl)c(S(=O)(=O)N2CCOCC2)c1	?	-24%	-25%	5%
COc1cccc(C(=O)N(Cc2nc(-c3ccc(C)cc3)no2)C(C)C)c1	25%	/	-13%	-5%
C[C@]12CCC(=O)C[C@@H]1CC[C@@H]1[C@@H]2CC[C@]2(C)[C@@H](O)CC[C@@H]12	-2%	-20%	-6%	-11%
COc1cccc(CC(=O)Nn2c(C)nc3ccccc3c2=O)c1	3%	-20%	11%	3%
CCOc1ccc(-c2nc(CSCC(=O)NCc3ccco3)c(C)o2)cc1	?	13µM*	-5%	-8%
Cc1c(C)c2ccc(OCC(=O)NC(Cc3c[nH]c4ccc(O)cc34)C(=O)O)c(C)c2oc1=O (centres undefined)	39%	56%	-10%	-2%
COc1ccc(C(=O)NCCCN2CCCC2=O)cc1	31%	/	-5%	12%
O=C(c1c(F)cccc1F)N1CCN(c2cccc(C(F)(F)F)c2)CC1	27%	?	4%	-4%
Cc1ccc(S(=O)(=O)CCC(=O)OCc2ccc(S(=O)(=O)C(C)C)cc2)cc1	-16%	-21%	5%	1%
Cc1cccc(NC(=O)CCNS(=O)(=O)c2ccc(Cl)cc2)c1	27%	2%	-3%	-2%
Nc1c(C(=O)OC2CCCCC2)c2nc3ccccc3nc2n1CC1CCCO1 (centres undefined)	?	13µM*	18%	-7%
CCOC(=O)CSc1ncnc2c(C(=O)OCC)c3n(c12)CCC3	13%	39%	-11%	21%
Nc1c(Cl)ncnc1NCc1ccccc1	-11%	0.41µM*	-8%	5%
CC(C)(C)n1nc2c(c1NC(=O)Cc1ccc(F)cc1)CSC2	/	10µM*	-6%	17%
CCN1CCN(c2ccc(N3CCN(S(=O)(=O)c4ccc(C)c([N+](=O)[O-])c4)CC3)nn2)CC1	13µM*	0.93µM*	-10%	-12%
SMILES	Pf growth 48h	Pf growth 96h	AMA1 RON2 block	SARS PLpro yeast
CCc1cc(=O)oc2cc(C)c(CN3CCCC(C)C3)c(O)c12 (centres undefined)	2.1µM*	?	19µM*	3%
COc1ccc(OCCOC(=O)c2ccc(F)c(S(=O)(=O)N3CCOCC3)c2)cc1	?	?	-3%	-3%
CCCN1C2=NCCN2c2ccccc21	-9%	4.1µM*	-1%	0%
O=C(COc1ccccc1)N(CCc1ccccc1)c1nc(-c2ccc(F)cc2)cs1	?	?	14%	1%
CCOC(=O)CN(C(=O)CN1CCC(n2nnc3cc(C)ccc32)CC1)c1ccccc1	/	5.2µM*	9%	16%
COc1ccc(NC(=O)/C=C/c2ccccc2[N+](=O)[O-])c(OC)c1	-4%	?	-17%	-18%
COC(=O)[C@]1(Cc2ccccc2)N[C@H](CN(C)S(=O)(=O)c2ccc(F)cc2)[C@@H]2C(=O)N(C)C(=O)[C@@H]21	/	/	-1%	2%
C=C(C)COc1ccc(-c2nc(N)ncc2-c2ccc(Br)cc2)c(O)c1	8.3µM*	?	-1%	-5%
CCc1ccc(Nc2n[n+](-c3ccccc3)c(-c3ccc(SC)cc3)s2)cc1	?	4.7µM*	0%	-2%
